This is an account of results in PubChem BioAssay (NCI).

This is part of a sample that, as a whole, favours compounds with a hit. Of some 83,000 tested, about 20% had one in any assay.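 In brief: 96-well plates, 48 h treatment, single concentration, percent growth endpoint.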 A number with no mark means an inactive call. The source made the active and inactive calls. Rule for the calls: active = growth percent below 10; inactive = the rest.

Holding throughout (assay): NCI-60 one-dose screen, 48 h (100 = growth as untreated, 0 = no growth, -100 = all killed)
One experiment deals with NCI-H23 lung. The conditions noted are these: 10 µM unless noted.
The next experiment concerns NCI-H322M lung. The note with it: 10 µM unless noted.
Another experiment deals with HOP-62 NSCLC. The conditions noted are these: 10 µM unless noted.
The subject of another experiment is NCI-H460 lung. The note with it: 10 µM unless noted.
The next experiment relates to HOP-92 NSCLC. The note with it: 10 µM unless noted.
The subject of the next experiment is A549/ATCC NSCLC. The note with it: 10 µM unless noted.
A further experiment has as its system 786-0 renal. The conditions noted are these: 10 µM unless noted.
Another experiment concerns COLO 205 colon. The conditions noted are these: 10 µM unless noted.
The subject of the next experiment is NCI-H522 lung. The conditions noted are these: 10 µM.

In the case of `COc1ccc(-c2cc(=O)oc3c4c(ccc23)OCN(Cc2ccc(F)cc2)C4)cc1`, the growth was 41.2% in the experiment with NCI-H23 lung; 75.9% with NCI-H322M lung; 80% in the experiment on HOP-62 NSCLC; 61.8% in the experiment on NCI-H460 lung; 47.8% with HOP-92 NSCLC; 69.6% in the experiment with A549/ATCC NSCLC. In addition, the growth in the experiment with 786-0 renal was 65.7%; with COLO 205 colon, 64.2%.

Regarding `O=c1c2c(=NCCN3CCCC3)cc3c(=O)n(CCCN4CCOCC4)c(=O)c4ccc(c(O)n1CCCN1CCOCC1)c2c4-3`, the growth in the experiment with NCI-H23 lung was -49% (active); in the experiment on NCI-H322M lung it was -10.8% (active); in the experiment on HOP-62 NSCLC it was -17.3% (active); in the experiment with NCI-H460 lung, -8.16% (active); in the experiment on HOP-92 NSCLC it was -4.88% (active); with A549/ATCC NSCLC it was 6.22% (active). Also, the growth in the experiment with 786-0 renal is 1.28% (active); in the experiment on COLO 205 colon it was -55.8% (active).

With `O=C(N/N=C/c1ccc2c(c1)OCO2)c1cnn2c1NC(c1ccccc1)C2` (configuration not stated), the growth was 57.1% in the experiment on NCI-H23 lung; 59.6% with NCI-H322M lung; 60.5% with HOP-62 NSCLC; 30.1% in the experiment with NCI-H460 lung; 73.7% with HOP-92 NSCLC; 45.7% with NCI-H522 lung. Moreover, the growth in the experiment on A549/ATCC NSCLC was 45%; in the experiment on 786-0 renal, 78.9%.

In the case of `O=C1N/C(=C\c2ccccc2)c2ncccc21`, the growth in the experiment on NCI-H23 lung was 95%; in the experiment on NCI-H322M lung, 95.8%; in the experiment on HOP-62 NSCLC, 100%; with NCI-H460 lung, 113%; with HOP-92 NSCLC, 94.9%; in the experiment on NCI-H522 lung, 86.9%. In addition, the figures for the growth with A549/ATCC NSCLC and with 786-0 renal were 106% and 98.7%, respectively.

As to `COc1ccc(/C=N/NC(=O)c2cnn(CC(O)Cc3ccccc3)c2N)cc1OC1CCCC1` (configuration not stated), the growth in the experiment on NCI-H23 lung is 93.2%; in the experiment with NCI-H322M lung it was 103%; in the experiment on HOP-62 NSCLC it was 85.5%; in the experiment on NCI-H460 lung it was 98.5%; in the experiment on HOP-92 NSCLC, 86.5%; in the experiment on A549/ATCC NSCLC it was 96.3%. For the same compound, the growth in the experiment on 786-0 renal was 97.9%.

For `COC(=O)c1c2c(c(C)[n+]([O-])c1C)C(=O)C=C(NCc1cccc(Cl)c1)C2=O`, the growth in the experiment with NCI-H23 lung was -63% (active); with NCI-H322M lung it was -18.3% (active); in the experiment with HOP-62 NSCLC it was -19.8% (active); in the experiment with NCI-H460 lung, -3.61% (active); in the experiment on HOP-92 NSCLC, -32.2% (active); in the experiment on NCI-H522 lung it was -63.5% (active). Further, the growth with A549/ATCC NSCLC was -49.5% (active); in the experiment with 786-0 renal, 6.87% (active).

As for `CN(C)C(=S)SCN1C(=O)c2ccc([N+](=O)[O-])cc2S1(=O)=O`, the growth in the experiment on NCI-H23 lung is 99.7%; with NCI-H322M lung it was 99%; in the experiment on HOP-62 NSCLC it was 105%; in the experiment on NCI-H460 lung, 103%; with NCI-H522 lung, 103%; in the experiment with A549/ATCC NSCLC it was 97.7%. Also, the results for the growth in the experiment on 786-0 renal and with COLO 205 colon were 103% and 75.9%, respectively.

On to `Cc1ccccc1-n1nnc(C(=O)Nc2nc(-c3ccccc3)c(-c3ccccc3)s2)c1C`, for which the growth in the experiment on NCI-H23 lung is 76.3% [50 µM]; with NCI-H322M lung, 84.4% [50 µM]; in the experiment on HOP-62 NSCLC it was 84.8% [50 µM]; with NCI-H460 lung, 73.2% [50 µM]; with HOP-92 NSCLC it was 62.3% [50 µM]; with A549/ATCC NSCLC, 65.4% [50 µM]. For the same compound, the growth with 786-0 renal was 87.4% [50 µM]; in the experiment with COLO 205 colon it was 92.8% [50 µM].

`O=C(O)c1ccccc1Oc1cc(-c2ccco2)nc(OCCBr)n1`: the growth was 105% in the experiment on NCI-H23 lung; 100% with NCI-H322M lung; 101% with HOP-62 NSCLC; 110% in the experiment on NCI-H460 lung; 103% with NCI-H522 lung; 94.2% in the experiment with A549/ATCC NSCLC. Besides, the figures for the growth in the experiment on 786-0 renal and in the experiment with COLO 205 colon were 100% and 109%, respectively.

On to `Cc1cc(=O)c2c(C)ccc(C)c2[nH]1`, for which the growth was 100% in the experiment with NCI-H23 lung; 109% in the experiment with NCI-H322M lung; 104% in the experiment on HOP-62 NSCLC; 111% in the experiment with NCI-H460 lung; 96.2% with NCI-H522 lung; 93.1% in the experiment on A549/ATCC NSCLC. Further, the growth in the experiment on 786-0 renal is 96.4%; with COLO 205 colon, 125%.

Take `Cc1c(C(=O)Nc2nc(-c3ccccc3)cs2)nnn1-c1cccc2ccccc12`: the growth was 33% [50 µM] with NCI-H23 lung; 84.6% [50 µM] with NCI-H322M lung; 87.9% [50 µM] with HOP-62 NSCLC; 56.4% [50 µM] with NCI-H460 lung; 70.7% [50 µM] with HOP-92 NSCLC; 43.9% [50 µM] in the experiment on A549/ATCC NSCLC. Also, the growth in the experiment with 786-0 renal was 79.8% [50 µM]; in the experiment with COLO 205 colon it was 69.1% [50 µM].

With `COc1ccc(OC)c(C2C(C#N)=C(N)Oc3cc(O)ccc32)c1` (configuration not stated), the growth in the experiment on NCI-H23 lung was 88%; in the experiment on NCI-H322M lung, 102%; with HOP-62 NSCLC it was 97.4%; with NCI-H460 lung it was 108%; in the experiment on NCI-H522 lung it was 80.3%; with A549/ATCC NSCLC, 97.1%. For the same compound, the growth is 96.7% in the experiment on 786-0 renal and 101% with COLO 205 colon.

For the compound `CCN1CCN(C(=S)SCC(=O)Nc2nc3ccc(OC)cc3s2)CC1`, the growth in the experiment with NCI-H23 lung was 100%; with NCI-H322M lung, 92.3%; in the experiment on HOP-62 NSCLC it was 97.2%; with NCI-H460 lung, 113%; in the experiment with HOP-92 NSCLC, 83.8%; in the experiment on A549/ATCC NSCLC it was 99.5%. Further, the growth in the experiment on 786-0 renal was 107%; with COLO 205 colon, 112%.

As for `COc1cc(-c2nc(SC(C)C)nc(Nc3ccccc3C)c2C#N)cc(OC)c1OC`, the growth is 105% with NCI-H23 lung; 106% in the experiment with NCI-H322M lung; 104% with HOP-62 NSCLC; 107% in the experiment on NCI-H460 lung; 110% in the experiment with HOP-92 NSCLC; 101% in the experiment with A549/ATCC NSCLC. The growth in the experiment on 786-0 renal is 108%; in the experiment with COLO 205 colon it was 117%.

In the case of `O=C(Nc1nc2ccccc2[nH]1)C(=O)Nc1nc2ccccc2[nH]1`, the growth was 89.6% in the experiment on NCI-H23 lung; 91.8% in the experiment with NCI-H322M lung; 98.6% with HOP-62 NSCLC; 98.5% with NCI-H460 lung; 101% in the experiment with NCI-H522 lung; 97.5% with A549/ATCC NSCLC. Moreover, the growth in the experiment with 786-0 renal was 108%; with COLO 205 colon it was 103%.

Regarding `CC[Si](CC)(CC)OC1[C@@H](O[Si](CC)(CC)CC)[C@@H](CNC(=O)NC)O[C@H]1n1cnc2c(NC(=O)Nc3ccccc3)ncnc21` (some centres not stated), the growth in the experiment on NCI-H23 lung was 51.9%; in the experiment on NCI-H322M lung, 96.3%; in the experiment with HOP-62 NSCLC it was 95.9%; in the experiment on NCI-H460 lung, 24.8%; with HOP-92 NSCLC it was 67.2%; with A549/ATCC NSCLC, 68.5%. Besides, the figures for the growth with 786-0 renal and in the experiment on COLO 205 colon were 89.6% and 99.1%, respectively.
